{"source": "PubChem BioAssay (NCI)", "note": "Compounds without any hit were thinned out: in the full panel of roughly 83,000, 20% have a hit.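 How to read the values: 0–100, growth inhibition (40 = 60% inhibited); 0, no net growth; -100 to 0, cell death (-40 = 40% of starting cells died; -100 = all dead).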 A number with no mark means an inactive call. Activity calls are given as the source filed them. The calls were made as follows: active = growth percent below 10; inactive = the rest."}
{"tested_on": "MDA-MB-468 breast", "assay": "NCI-60 one-dose screen, 48 h (100 = growth as untreated, 0 = no growth, -100 = all killed)", "details": "10 µM unless noted"}
{"smiles": "COc1ccc(/C=C(\\C#N)C(=O)N2c3ccccc3Sc3ccc(SC)cc32)cc1F", "growth": "72.3%"}
{"smiles": "O=C1OC(c2ccccc2)=N/C1=C\\c1ccc([N+](=O)[O-])cc1", "growth": "94.6%"}
{"smiles": "CC1=C(C(=O)n2c3ccccc3c3ccccc32)C(c2cccc([N+](=O)[O-])c2)C(C(=O)n2c3ccccc3c3ccccc32)=C(C)N1", "growth": "118%"}
{"smiles": "COc1ncc(-c2ccc3ncnc(Nc4cccc(Cl)c4)c3c2)cc1N(S(C)(=O)=O)S(C)(=O)=O", "growth": "-3.15% (active)"}
{"smiles": "CCOC(=O)c1ccccc1SC(C[N+](=O)[O-])c1ccccc1", "note": "(centres undefined)", "growth": "63.7%"}
{"smiles": "COc1cc2cc(NCc3ccc(F)cc3)nc(C)c2cc1OC", "growth": "62.8%"}
{"smiles": "Cc1c(C(=O)Nc2nc3ccccc3[nH]2)cnn1-c1ccccn1", "growth": "112%"}
{"smiles": "CC1=C(C)C(=O)C(Nc2cccc(C(=O)OC(C)(C)C)c2)=C(Cl)C1=O", "growth": "-23.6% (active)"}
{"smiles": "CC(C)(O)c1cncc(-c2ccc3ncc(C#N)c(N4CCc5cc(F)c(Cl)cc54)c3c2)c1", "growth": "10.2%"}
{"smiles": "CCC(C)C1CCC(O)CC1", "note": "(centres undefined)", "growth": "101%"}
{"smiles": "Cc1ccc([P+](Cc2ccccc2)(c2ccccc2)c2ccccc2)cc1", "growth": "-13.5% (active)"}
{"smiles": "CCN(CC)CCOc1nc2cc(OC)c(OC)cc2c2c1-c1ccc(OC)cc1C2=O", "growth": "84%"}
{"smiles": "CCOC(=O)C1=CN(C)C=C(C(=O)OCC)C1c1cc(Br)c(OCC)c(OC)c1", "growth": "62.1%"}
{"smiles": "N#Cc1c(N)nn(C(=O)c2ccc(NC(=O)c3ccccn3)cc2)c1-c1ccc(Cl)cc1", "growth": "-29.3% (active)"}
